Source: PubChem BioAssay
Compounds with a hit are over-represented: about 18% of the library has one in this group of screens.
PLK1 PBD inh – qHTS for Inhibitors of PLK1-PDB (polo-like kinase 1 - polo-box domain): Primary Screen | Plk1 PBD binding of FITC phosphopeptide, fluorescence polarization | Potency, µM, inactives show max response, negative = inhibition, usual class: inhibitors | actives 2.8% (n = 360,000); further: series mostly up to about 57 µM; nearly all actives have a fitted effect of over 65% in size
Target sequence (P53350 whole entry, looked up, the tested form may be a part): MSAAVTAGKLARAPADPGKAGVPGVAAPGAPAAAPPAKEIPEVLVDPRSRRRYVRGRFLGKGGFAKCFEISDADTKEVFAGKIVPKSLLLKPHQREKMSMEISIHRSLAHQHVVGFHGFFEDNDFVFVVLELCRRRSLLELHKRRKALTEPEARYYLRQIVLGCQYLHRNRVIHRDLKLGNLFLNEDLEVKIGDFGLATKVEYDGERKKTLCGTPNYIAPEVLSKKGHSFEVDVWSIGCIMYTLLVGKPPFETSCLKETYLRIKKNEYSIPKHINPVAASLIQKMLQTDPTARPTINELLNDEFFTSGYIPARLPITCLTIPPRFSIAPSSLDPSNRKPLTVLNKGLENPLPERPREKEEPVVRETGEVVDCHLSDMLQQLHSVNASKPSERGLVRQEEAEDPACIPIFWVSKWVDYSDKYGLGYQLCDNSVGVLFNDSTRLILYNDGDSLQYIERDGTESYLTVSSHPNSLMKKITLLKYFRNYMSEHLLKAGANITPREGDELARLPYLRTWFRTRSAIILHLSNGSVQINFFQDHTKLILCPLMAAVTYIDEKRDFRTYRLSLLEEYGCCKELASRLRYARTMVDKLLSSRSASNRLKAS
TDP1 cell CPT – qHTS for Inhibitors of human tyrosyl-DNA phosphodiesterase 1 (TDP1): qHTS in cells in presence of CPT. chicken DT40 Tdp1-/-;hTDP1 cells + 20 nM CPT, ATP luminescence, 48 h. Potency, µM (doses to about 46.2 µM), for inactives: at the top dose activity change, negative = growth inhibition, actives largely listed as inhibitors. actives 12% (n = 420,000); further: nearly all actives have a fitted effect of over 55% in size
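Cell growth measured by CellTiter-Glo luminescence after a minimum 48 h, 37 C compound exposure with 20 nM CPT in Tdp1-knockout DT40 cells stably expressing hTDP1, seeded 400/well; qHTS titration format.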
GCN5L2 inh – qHTS Assay for Inhibitors of GCN5L2; Histone acetyltransferase KAT2A (Homo sapiens), Q92830; GCN5L2 HAT assay, ThioGlo1 CoA-SH fluorescence; Potency, µM (top dose mostly 58.9 µM), for inactives: at the highest dose activity change, negative = inhibition, hits mostly inhibitors; actives 0.21% (n = 390,000)
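ThioGlo1-coupled HAT assay: 20nM GCN5L2, 70uM acetyl-CoA, 75uM H3(1-25) peptide, pH 7.5. Fluorescence read at 340/540nm at start and after 20 min at room temperature.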
DT40 TDP1 no CPT – qHTS for Inhibitors of human tyrosyl-DNA phosphodiesterase 1 (TDP1): qHTS in cells in absence of CPT; Potency, µM (top dose mostly 46.2 µM), without a hit: top-dose activity change, negative = growth inhibition, usual class: inhibitors; actives 15% (n = 420,000); AID 686978, 2013; DT40 Tdp1-/- hTDP1 cells, no CPT, ATP luminescence, 48 h; further: nearly all actives have a fitted effect of over 55% in size
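Seeded 400 DT40-hTDP1 cells/well (vehicle DMSO, no 20 nM CPT); pinned compounds; ≥48 hr at 37 °C; CellTiter-Glo luminescence as viability measure.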
VDR inh – Inhibitors of the vitamin D receptor (VDR): qHTS. Vitamin D3 receptor (Homo sapiens), P11473. VDR-SRC2-3 peptide fluorescence polarization, 2 h. Potency, µM, for inactives: max response, negative = inhibition, actives largely listed as inhibitors. actives 0.93% (n = 400,000)
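The screen uses fluorescence polarization to detect compounds that interfere with recruitment of the SRC2-3 coactivator peptide to VDR; plates are read after 2 h at room temperature.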
TDP1 inh – qHTS Assay for Inhibitors of Tyrosyl-DNA Phosphodiesterase (TDP1); Tyrosyl-DNA phosphodiesterase 1 (Homo sapiens), Q9NUW8; recombinant TDP1, AlphaScreen DNA substrate cleavage; Potency, µM (series often up to 130 µM), for the others: top-dose activity change, negative = inhibition, actives largely listed as inhibitors; actives 0.28% (n = 350,000); further: nearly all actives have a fitted effect of over 40% in size
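Steps: enzyme plus compound, 15 min RT; add biotin/phosphotyrosine-FITC oligonucleotide (15 nM final), react 5 min; add donor/acceptor beads (10 ug/ml final), 10 min; read AlphaScreen. Tdp1 at 1 nM final.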
* = called active by the depositor; ? = inconclusive; nt = no result given; [ ] = remark or other dose. The call rests on the fitted dose curve; in most records, active means well fitted curve in the direction sought with a large enough effect; inconclusive means small, poorly fitted or top-dose-only effect, or another doubt; inactive means no such curve, though single readings can be large; an effect the other way counts as inactive or inconclusive. On the % scale 0 is the no-effect control and ±100 the full control effect; potency means the concentration at half of the fitted maximal effect.

SMILES	PLK1 PBD inh	TDP1 cell CPT	GCN5L2 inh	DT40 TDP1 no CPT	VDR inh	TDP1 inh
O=C(Nc1ccc(OC(=O)N2CCCCC2)cc1)N1CCOCC1	1%	2%	3%	4%	-23%	3%
CS(=O)(=O)c1ccc(C2=C(CNC(=O)c3ccc([N+](=O)[O-])cc3)[C@H]3CC[C@@H](C2)N3CCOc2ccccc2)cc1	-15%	?	nt	15µM*	nt	nt
Cc1ccc(Cl)cc1N1CCN(c2ncnc3c2nc2n3CCCC2)CC1	nt	?	-8%	18µM*	16%	4%
Cc1ccccc1NP(=O)(Oc1ccccc1F)Oc1ccccc1F	2%	-8%	2%	?	10%	-1%
CCC1(C)CC(=O)NC(=O)C1	nt	0%[21.1 µM]	0%[21.4 µM]	4%[21.1 µM]	-1%	2%[56.1 µM]
CC(C)[C@H](CN(N=O)[C@@H](Cc1ccccc1)CN(C)N=O)N(CCc1ccccc1)N=O	-16%	23µM*	-8%	23µM*	-9%	3%
COc1cc(CN2CCN(c3cc(C)ccc3C)CC2)ccc1O	-4%	7.3µM*	3%	7.3µM*	-18%	0%
CCc1ccccc1N1C(=O)N(Cc2ccccc2C)c2ccccc2S1(=O)=O	nt	?	-10%	16µM*	4%	-1%
c1ccc2c(c1)CSc1ccccc1N2	-2%	-13%	nt	?	2%	nt
O=C1NCN(c2ccccc2)C12CCN(C(c1cccc3ccccc13)c1nnnn1C1CCCCC1)CC2 (stereo not given)	-3%	23µM*	nt	?	nt	nt
C=CCN1C(=O)/C(=C/c2cc(C)n(-c3cccnc3)c2C)C(=O)NC1=S	1.5µM*	?	-12%	?	-6%	-4%
CC(C)OP(=O)(Oc1ccc(C(O)C(Cl)(Cl)Cl)cc1)OC(C)C (stereo not given)	1%	?	2%	18µM*	-21%	4%
Cc1[nH]c2ccccc2c1C(=O)CN1CC=C(c2ccccc2)CC1	-19%	16µM*	-1%	?	-6%	-3%
CCOc1ccc(NC(=O)c2c(O)[nH]c(=O)[nH]c2=O)cc1	5%	23µM*	nt	16µM*	-12%	nt
CCC(=Nc1ccc(OC)cc1OC)c1c(O)n(C2CCCCC2)c(=O)[nH]c1=O	2%	?	-10%	?	2%	9%
Oc1ccc2c3c1O[C@H]1[C@@H](O)CC[C@@]4(O)C(C2)N(CC2CCC2)CCC314 (stereo not given in full)	nt	2%	-8%	-8%	9%	9%[56.1 µM]
C=C1C(=O)O[C@@H]2C[C@@H](C)[C@@H]3C4OC4C(=O)[C@@]3(C)[C@@H](O)[C@H]12 (stereo not given in full)	-22%	1µM*	-14%	0.52µM*	-8%	0%
CC(=O)N1CC(=O)Nc2ccc(Cl)cc2C1c1ccccc1 (stereo not given)	-10%	12%	17%	-10%	-6%	nt
CCC1=Nc2cc(C(=O)N3CCC4(CC3)OCCO4)ccc2Sc2ccccc21	-2%	?	-9%	?	8%	5%
COc1ccc(NC(=O)CSc2nc(-c3cccs3)cc(C(F)(F)F)n2)cc1Cl	nt	16µM*	2%	23µM*	-5%	2%
